From PubChem BioAssay AID1159580 (chemical genetic matrix, 2015)
Several values for one entry are separate records, joined by “and”; a condition that tells them apart may be missing. Equal values may be shown once. The campaign covered roughly 5,500 compounds. About 2,000 (36%) were called active. Roughly 18% stayed inconclusive and do not appear here. Rule as the data show it: active = normalized growth mostly below about 0.91 (no sharp cut-off); inconclusive = no clear call, values can overlap the other calls; inactive = mostly above about 0.92. Some of the results follow.

Assay: chemical genetic growth profiling, strain panel (AID 1159580);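 also: tested at 20 µM; growth read once vehicle control cultures reached saturation at 30 °C; 1 = growth at the plate median or of vehicle wells; lower values mean less growth of the strain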
Details: S. cerevisiae deletion strains, growth OD

Measured: normalized growth

COc1ccc2c(c1)c(CC(=O)OCC(=O)O)c(C)n2C(=O)c1ccc(Cl)cc1
inactive: locus YAL013W, strain DEP1, stronger effect = lower value 1.01 | locus YAL021C, strain ccr4, stronger effect = lower value 0.982 | locus YAL026C, strain drs2, stronger effect = lower value 1.01 | locus YAL030W, strain snc1, stronger effect = lower value 0.99 | locus YBL061C, strain skt5, stronger effect = lower value 1 | locus YBR009C, strain hhf1, stronger effect = lower value 0.991 | locus YBR021W, strain FUR4, stronger effect = lower value 1.01 | locus YBR023C, strain chs3, stronger effect = lower value 1.01 | locus YBR171W, strain sec66, stronger effect = lower value 0.978 | locus YBR229C, strain ROT2, stronger effect = lower value 1.02 | locus YBR231C, strain swc5, stronger effect = lower value 0.973 | locus YBR279W, strain paf1, stronger effect = lower value 1.01 | locus YCL011C, strain gbp2, stronger effect = lower value 1.02 | locus YCL016C, strain dcc1, stronger effect = lower value 1.01 | locus YCL029C, strain bik1, stronger effect = lower value 1.04 | locus YCL069W, strain vba3, stronger effect = lower value 1 | locus YCR088W, strain abp1, stronger effect = lower value 1.01 | locus YDL005C, strain med2, stronger effect = lower value 0.979 | locus YDL035C, strain GPR1, stronger effect = lower value 1.02 | locus YDL040C, strain nat1, stronger effect = lower value 0.995 | locus YDL074C, strain BRE1, stronger effect = lower value 1.01 | locus YDL101C, strain DUN1, stronger effect = lower value 1.02 | locus YDL134C, strain PPH21, stronger effect = lower value 1.02 | locus YDL185W, strain tfp1, stronger effect = lower value 1.02 | locus YDL192W, strain arf1, stronger effect = lower value 1.02 | locus YDR001C, strain nth1, stronger effect = lower value 1.01 | locus YDR069C, strain doa4, stronger effect = lower value 0.996 | locus YDR101C, strain arx1, stronger effect = lower value 1.02 | locus YDR137W, strain rgp1, stronger effect = lower value 1.02 | locus YDR150W, strain NUM1, stronger effect = lower value 1.02 | locus YDR159W, strain sac3, stronger effect = lower value 0.964 | locus YDR162C, strain NBP2, stronger effect = lower value 1.01 | locus YDR195W, strain ref2 0.939 | locus YDR297W, strain sur2, stronger effect = lower value 1 | locus YDR318W, strain mcm21, stronger effect = lower value 1.02 | locus YDR334W, strain swr1, stronger effect = lower value 1 | locus YDR335W, strain msn5, stronger effect = lower value 0.989 | locus YDR388W, stronger effect = lower value 1.01 | locus YDR392W, strain spt3, stronger effect = lower value 1.03 | locus YDR502C, strain sam2, stronger effect = lower value 1.03 | locus YEL003W, strain gim4, stronger effect = lower value 0.988 | locus YEL037C, strain rad23, stronger effect = lower value 1 | locus YEL061C, strain CIN8 (second series), stronger effect = lower value 0.995 | locus YEL061C, strain CIN8, stronger effect = lower value 1.01 | locus YER015W, strain faa2, stronger effect = lower value 1 | locus YER016W, strain bim1, stronger effect = lower value 1.01 | locus YER110C, stronger effect = lower value 1.02 | locus YER111C, strain swi4, stronger effect = lower value 0.991 | locus YER155C, strain BEM2 (second series), stronger effect = lower value 0.989 | locus YER155C, strain BEM2, stronger effect = lower value 1.01 | locus YER167W, strain BCK2, stronger effect = lower value 1.01 | locus YFR010W, strain ubp6, stronger effect = lower value 0.994 | locus YGL078C, strain dbp3, stronger effect = lower value 1.01 | locus YGL086W, strain mad1, stronger effect = lower value 1.01 | locus YGL167C, strain pmr1, stronger effect = lower value 0.987 | locus YGL173C, strain kem1, stronger effect = lower value 0.976 | locus YGL227W, strain vid30, stronger effect = lower value 0.999 | locus YGL240W, strain doc1, stronger effect = lower value 0.982 | locus YGL248W, strain PDE1, stronger effect = lower value 1.01 | locus YGL253W, strain hxk2, stronger effect = lower value 1.01 | locus YGR078C, strain PAC10, stronger effect = lower value 1.02 | locus YGR135W, strain pre9, stronger effect = lower value 1.02 | locus YGR229C, strain SMI1, stronger effect = lower value 1.02 | locus YGR252W, strain gcn5, stronger effect = lower value 0.987 | locus YHR013C, strain ard1, stronger effect = lower value 1.09 | locus YHR027C, strain rpn1, stronger effect = lower value 0.999 | locus YHR030C, strain SLT2, stronger effect = lower value 1.02 and 0.958 | locus YHR079C, strain IRE1 (second series), stronger effect = lower value 1.01 | locus YHR079C, strain IRE1, stronger effect = lower value 0.941 | locus YHR094C, strain hxt1, stronger effect = lower value 1.01 | locus YHR129C, strain ARP1, stronger effect = lower value 1 | locus YHR142W, strain chs7, stronger effect = lower value 1.01 | locus YHR200W, strain rpn10, stronger effect = lower value 1.01 | locus YIL066C, strain RNR3, stronger effect = lower value 1.02 | locus YIL073C, strain SPO22, stronger effect = lower value 1.06 | locus YIL125W, strain kgd1, stronger effect = lower value 1.01 | locus YIR030C, strain dcg1, stronger effect = lower value 1.02 | locus YJL092W, strain hpr5, stronger effect = lower value 0.981 | locus YJL095W, strain BCK1 (second series), stronger effect = lower value 1.01 | locus YJL095W, strain BCK1, stronger effect = lower value 1.05 and 0.968 | locus YJL115W, strain asf1, stronger effect = lower value 0.992 | locus YJL129C, strain trk1, stronger effect = lower value 0.979 | locus YJL134W, strain LCB3, stronger effect = lower value 1.01 | locus YJL154C, strain vps35, stronger effect = lower value 0.992 | locus YJL164C, strain tpk1, stronger effect = lower value 1.03 | locus YJL166W, strain qcr8, stronger effect = lower value 0.974 | locus YJL168C, strain set2, stronger effect = lower value 1.01 | locus YJL187C, strain SWE1 (second series), stronger effect = lower value 1.03 | locus YJL187C, strain SWE1, stronger effect = lower value 1.01 | locus YJR043C, strain POL32, stronger effect = lower value 1.03 | locus YJR066W, strain TOR1, stronger effect = lower value 0.89
